{
  "source": "PubChem BioAssay AID977611",
  "origin": "cited, not measured here",
  "assay": "PubChem AID 977611",
  "details": "PDB protein-ligand complexes, literature Kd",
  "note": "Screen size: about 3,900 compounds; about 3,900 (100%) were called active. Cut-off not given; nearly all actives show Kd up to about 4200 µM. So high a share suggests a set chosen from earlier hits. Some of the results follow. Where a SMILES comes first, the peptide text is derived from it. Square brackets hold non-standard residues; d marks the D form. Residues, ends and D or L forms follow the SMILES beside them. Peptide text beside a SMILES is read from it. [ ]: non-standard residue; d: D form. ξ: configuration not given here. Orn(CH(NH2)2) = NC(N)NCCC[C@H](N)C(=O)O; ΔPro = O=C(O)[C@@H]1C=CCN1; Nva = CCC[C@H](N)C(=O)O; ξE = NC(CCC(=O)O)C(=O)O; Abu = CC[C@H](N)C(=O)O",
  "data": [
    {"compound": "CN(C)S(=O)(=O)c1ccsc1", "values": [
      {"measurement": "Kd", "setting": "protein: Pantothenate synthetase (T2A, E77G mutation), PDB entry 4efk", "result": "3200 µM (active)"},
      {"measurement": "Kd", "setting": "protein: Pantothenate synthetase (T2A, E77G mutation), PDB entry 4g5y", "result": "1700 µM (active)"}
    ]},
    {"compound": "CC1(C)NC(N)NC(N)N1c1ccc(Cl)cc1", "note": "(stereo not drawn)", "values": [
      {"measurement": "Kd", "setting": "protein: Dihydrofolate reductase, PDB entry 4kne", "result": "1.26 µM (active)"}
    ]},
    {"compound": "CC(=O)NCCCCNc1ncnc2c1ncn2[C@@H]1O[C@H](CN(CCCNC(=O)Nc2ccc(C(C)(C)C)cc2)C(C)C)[C@@H](O)[C@H]1O", "values": [
      {"measurement": "Kd", "setting": "protein: Histone-lysine N-methyltransferase, H3 lysine-79 specific DOT1L, PDB entry 4wvl", "result": "0.131 µM (active)"}
    ]},
    {"compound": "CCCCC/C=C\\C\\C=C/C=C/C=C/C[C@@H](O)CCCC(=O)O", "values": [
      {"measurement": "Kd", "setting": "protein: Tablysin 15, PDB entry 3u3u", "result": "0.133 µM (active)"}
    ]},
    {"compound": "C[C@H](NC(=O)[C@H](CCCNC(N)N)NC(=O)[C@@H](N)CCCCN)C(=O)N[C@@H](CO)C(=O)N[C@@H](CCCNC(N)N)C(=O)N[C@@H](Cc1c[nH]c2ccccc12)C(=O)N[C@@H](CC(=O)O)C(=O)N[C@@H](CCC(=O)O)C(=O)N[C@H](C(=O)N1CCC[C@H]1C(=O)O)[C@@H](C)O", "note": "(H-K[Orn(CH(NH2)2)]AS[Orn(CH(NH2)2)]WDETP-OH)", "values": [
      {"measurement": "Kd", "setting": "protein: Splicing factor 45(SPF45-UHM), PDB entry 2peh", "result": "1.1 µM (active)"}
    ]},
    {"compound": "CC(C)C[C@H](NC(=O)[C@H](CC(=O)O)NC(=O)[C@H](CO)NC(=O)[C@H](Cc1ccccc1)NC(=O)[C@@H](NC(=O)[C@@H](N)CCC(=O)O)[C@@H](C)O)C(=O)N[C@@H](Cc1c[nH]c2ccccc12)C(=O)N[C@@H](CCCCN)C(=O)N[C@@H](CC(C)C)C(=O)N[C@@H](CC(C)C)C(=O)N1CCC[C@H]1C(=O)O", "values": [
      {"measurement": "Kd", "setting": "protein: E3 ubiquitin-protein ligase Mdm2 (E69A, K70A mutation), PDB entry 4hfz", "result": "1.9 µM (active)"},
      {"measurement": "Kd", "setting": "protein: human-mimic Mdm4 protein, PDB entry 2z5t", "result": "2.4 µM (active)"}
    ]},
    {"compound": "CC[C@H](N)C(=O)N[C@H](C(=O)N[C@@H](Cc1ccccc1)C(=O)N[C@@H](CO)C(=O)N[C@@H](CC(=O)O)C(=O)N[C@@H](CC(C)C)C(=O)N[C@@H](Cc1c[nH]c2ccccc12)C(=O)N[C@@H](CCCCN)C(=O)N[C@@H](CC(C)C)C(=O)N[C@@H](CC(C)C)C(=O)N1CCC[C@H]1C(=O)O)[C@@H](C)O", "note": "(H-[Abu]TFSDLWKLLP-OH)", "values": [
      {"measurement": "Kd", "setting": "protein: native Mdm4 protein, PDB entry 2z5s", "result": "2.2 µM (active)"}
    ]},
    {"compound": "C[C@H](N)C(=O)N[C@@H](CO)C(=O)N[C@@H](CCCN=C(N)N)C(=O)N[C@@H](Cc1c[nH]c2ccccc12)C(=O)N[C@@H](CC(=O)O)C(=O)N[C@@H](CCC(=O)O)C(=O)N[C@H](C(=O)N1CCC[C@H]1C(=O)O)[C@@H](C)O", "note": "(H-ASRWDETP-OH)", "values": [
      {"measurement": "Kd", "setting": "protein: RNA-binding protein 39 CAPER-alpha, PDB entry 4oz1", "result": "2.4 µM (active)"}
    ]},
    {"compound": "CCC[C@H](NC(=O)[C@H](Cc1c[nH]c2ccccc12)NC(=O)[C@H](CC(C)C)NC(=O)[C@H](CC(=O)O)NC(=O)[C@H](CO)NC(=O)[C@H](Cc1ccccc1)NC(=O)[C@@H](NC(=O)C(N)CCC(=O)O)[C@@H](C)O)C(=O)N[C@@H](CC(C)C)C(=O)N[C@@H](CC(C)C)C(=O)N1CCC[C@H]1C(=O)N[C@@H](CCC(=O)O)C(=O)O", "note": "(stereo partly drawn) (H-[ξE]TFSDLW[Nva]LLPE-OH)", "values": [
      {"measurement": "Kd", "setting": "protein: Mdm4 protein, PDB entry 3dab", "result": "0.21 µM (active)"}
    ]},
    {"compound": "CC[C@H](C)[C@H](NC(=O)[C@H](CCC(=O)O)NC(=O)[C@H](CO)NC(=O)[C@@H](N)CCCNC(N)N)C(=O)N[C@H](C(=O)N[C@@H](CO)C(=O)N[C@H](C(=O)N[C@@H](C)C(=O)N1CC=C[C@H]1C(=O)N[C@@H](CO)C(=O)N[C@@H](CO)C(=O)N[C@@H](Cc1c[nH]c2ccccc12)C(=O)N[C@H](C(=O)N[C@H](C(=O)N1CCC[C@H]1C(=O)NCC(=O)N1CCC[C@H]1C(=O)O)C(C)C)C(C)C)[C@@H](C)O)[C@@H](C)CC", "note": "(H-[Orn(CH(NH2)2)]SEIISTA[ΔPro]SSWVVPGP-OH)", "values": [
      {"measurement": "Kd", "setting": "protein: B-cell lymphoma 6 protein, PDB entry 3bim", "result": "1.32 µM (active)"}
    ]},
    {"compound": "NCc1cccc2c1OCCCO2", "values": [
      {"measurement": "Kd", "setting": "protein: CATIONIC TRYPSIN, PDB entry 4ab8", "result": "136 µM (active)"}
    ]},
    {"compound": "COc1ccc2cccc(-n3cc(NC(N)=O)c(C(N)=O)n3)c2c1", "values": [
      {"measurement": "Kd", "setting": "protein: Tyrosine-protein kinase ITK/TSK kinase domain, PDB entry 4m0z", "result": "6.4 µM (active)"}
    ]},
    {"compound": "CCCOc1ccc2cccc(-n3cc(NC(N)=O)c(C(N)=O)n3)c2c1", "values": [
      {"measurement": "Kd", "setting": "protein: Tyrosine-protein kinase ITK/TSK kinase domain, PDB entry 4m13", "result": "0.2 µM (active)"}
    ]},
    {"compound": "CCOc1ccc2cccc(-n3cc(NC(N)=O)c(C(N)=O)n3)c2c1", "values": [
      {"measurement": "Kd", "setting": "protein: Tyrosine-protein kinase ITK/TSK kinase domain, PDB entry 4m12", "result": "0.9 µM (active)"}
    ]},
    {"compound": "NC(=O)Nc1cn(-c2cccc3ccccc23)nc1C(N)=O", "values": [
      {"measurement": "Kd", "setting": "protein: Tyrosine-protein kinase ITK/TSK kinase domain, PDB entry 4m0y", "result": "0.35 µM (active)"}
    ]},
    {"compound": "CC(C)Oc1ccc2cccc(-n3cc(NC(N)=O)c(C(N)=O)n3)c2c1", "values": [
      {"measurement": "Kd", "setting": "protein: Tyrosine-protein kinase ITK/TSK kinase domain, PDB entry 4m14", "result": "0.2 µM (active)"}
    ]},
    {"compound": "CC(C)C[C@H](NC(=O)[C@H](C)N)C(=O)N[C@@H](CCCCN)C(=O)N[C@@H](CCCNC(N)N)C(=O)N[C@@H](CCCNC(N)N)C(=O)N[C@@H](CC(N)=O)C(=O)N[C@H](C(=O)O)C(C)C", "note": "(HELM PEPTIDE1{A.L.K.[NC(N)NCCC[C@H](N[*:1])C(=O)[*:2]].[NC(N)NCCC[C@H](N[*:1])C(=O)[*:2]].N.V}$$$$V2.0)", "values": [
      {"measurement": "Kd", "setting": "protein: Importin-?, PDB entry 1iq1", "result": "0.035 µM (active)"}
    ]},
    {"compound": "H-AAKKLV-OH", "values": [
      {"measurement": "Kd", "setting": "protein: Coatomer subunit beta', PDB entry 4j73", "result": "27.7 µM (active)"}
    ]},
    {"compound": "CC(C)C[C@H](NC(=O)[C@H](CCCCN)NC(=O)[C@H](CCCNC(N)N)NC(=O)[C@H](C)N)C(=O)N[C@@H](CC(=O)O)C(=O)O", "note": "(H-A[Orn(CH(NH2)2)]KLD-OH)", "values": [
      {"measurement": "Kd", "setting": "protein: Coatomer subunit beta', PDB entry 4j84", "result": "20.4 µM (active)"}
    ]},
    {"compound": "S=CNc1ccc2oc(C3=NCCN3)cc2c1", "values": [
      {"measurement": "Kd", "setting": "protein: Chitinase A, PDB entry 3ary", "result": "1 µM (active)"},
      {"measurement": "Kd", "setting": "protein: Chitinase A, PDB entry 3arz", "result": "1 µM (active)"}
    ]}
  ]
}
